One may read the Inhibition as how much of the control response was suppressed.

Type in all cases: functional
For assay [1], the system named is Plasmodium falciparum. As to the kind of experiment: GSK_TCMDC: Inhibition of Plasmodium falciparum 3D7 in whole red blood cells, using parasite LDH activity as an index of growth. Test compounds present at 2uM.
Assay [2] deals with Plasmodium falciparum. As to the kind of experiment: GSK_TCMDC: Inhibition of Plasmodium falciparum Dd2 in whole red blood cells, using parasite LDH activity as an index of growth. Test compounds present at 2uM.
For the next assay, the system named is HepG2. Put plainly: GSK_TCMDC: Percent inhibition of human HepG2 cell line. Test compounds present at 10uM.

As for `Cc1cc(C(=O)Nc2ccc3c(c2)CCN3C2CCN(Cc3cccc(F)c3F)C2)no1` (configuration not stated), the Inhibition in the assay with Plasmodium falciparum [1] was 95%; with Plasmodium falciparum [2], 94%; in the assay with HepG2, 0%.

Turning to `O=C(NCCCc1ccccc1)c1csc(C2CCCN(C(=O)c3ccc(O)c(-c4ccccc4)c3)C2)n1` (configuration not stated), the values for the Inhibition in the assay with Plasmodium falciparum [1], in the assay on Plasmodium falciparum [2] and in the assay with HepG2 were 97%, 97% and 5%, respectively.

As to `Cc1cccc2nc(-c3ccc(-c4ccc(C(=O)NCCN5CCCC5)cc4)cc3)[nH]c12`, the figures for the Inhibition with Plasmodium falciparum [1], with Plasmodium falciparum [2] and in the assay with HepG2 were 100%, 77% and 25%, respectively.

`Cl.c1cc(COc2ccc(C3=NCCN3)cc2)nc(COc2ccc(C3=NCCN3)cc2)c1`: the Inhibition in the assay with Plasmodium falciparum [1] was found to be 100%; with Plasmodium falciparum [2], 98%; in the assay with HepG2, 8%.

Turning to `Cc1cc(N[C@@H](CC(C)C)C(=O)Nc2ccccc2)nc(NCC2CCCCC2)n1.O=C(O)C(F)(F)F`, the Inhibition in the assay with Plasmodium falciparum [1] is 100%; in the assay on Plasmodium falciparum [2], 95%; in the assay with HepG2, 8%.

Take `COc1ccc2nccc([C@@H](O)CN3CCC(NCc4cc5ccccc5s4)CC3)c2c1.O=C(O)C(=O)O`: the Inhibition in the assay with Plasmodium falciparum [1] stood at 97%; in the assay with Plasmodium falciparum [2] it was 53%; in the assay on HepG2, 8%.

`COc1ccc(NC(=O)CCNc2ccnc(NCCc3ccc(F)cc3)n2)cc1.O=C(O)C(F)(F)F`: the Inhibition in the assay on Plasmodium falciparum [1] amounted to 94%; with Plasmodium falciparum [2], 5%; in the assay with HepG2, 4%.

Turning to `O=C(Nc1cccc(C(F)(F)F)c1)Nc1ccc(F)c([N+](=O)[O-])c1`, the Inhibition in the assay with Plasmodium falciparum [1] turned out to be 100%; in the assay with Plasmodium falciparum [2] it was 100%; with HepG2 it was 43%.

With `O=C(NC1CC1)c1cnc(N2CCC(OCc3ccccc3)CC2)c(Cl)c1.O=C(O)C(F)(F)F`, the Inhibition in the assay with Plasmodium falciparum [1] worked out at 90%; with Plasmodium falciparum [2] it was 71%; with HepG2, 0%.

As for `CCC(C(=O)Nc1ccccc1)n1nc(-c2ccc(C)c(S(=O)(=O)N3CCCCC3)c2)ccc1=O` (configuration not stated), the figures for the Inhibition in the assay on Plasmodium falciparum [1], in the assay on Plasmodium falciparum [2] and in the assay on HepG2 were 85%, 67% and 0%, respectively.

Turning to `Cc1ccccc1CCNC(=O)c1cnc(N2CCN(c3ccncc3)CC2)c(Cl)c1.O=C(O)C(F)(F)F`, the Inhibition in the assay with Plasmodium falciparum [1] came to 100%; in the assay with Plasmodium falciparum [2], 95%; in the assay on HepG2 it was 36%.

Take `Cc1[nH]c2ccc(-c3ccccc3)cc2c(=O)c1Br`: the Inhibition was determined as 97% in the assay with Plasmodium falciparum [1], 97% with Plasmodium falciparum [2] and 0% in the assay with HepG2.

For `CN(C)CCOc1ccc(-c2cc(-c3ccc(Cl)c(O)c3)c(-c3ccnc(N)n3)o2)cc1`, the values for the Inhibition in the assay with Plasmodium falciparum [1], with Plasmodium falciparum [2] and with HepG2 were 100%, 95% and 43%, respectively.

For the compound `O=C(Nc1cccc(OC2CCN(Cc3ccsc3)CC2)c1)c1ccc(C(F)(F)F)cc1.O=C(O)C(F)(F)F`, the Inhibition is recorded as 98% in the assay on Plasmodium falciparum [1], 5% in the assay on Plasmodium falciparum [2] and 25% in the assay on HepG2.

On to `COc1cc(C(F)(F)F)c2cc(CNCCCNc3nc4ccccc4[nH]3)[nH]c2c1`, for which the Inhibition in the assay with Plasmodium falciparum [1] came to 100%; with Plasmodium falciparum [2], 0%; in the assay on HepG2, 60%.

As to `Cl.Cn1c(=O)n(C)c2cc(CNCCNc3ccnc4cc(Cl)ccc34)ccc21`, the Inhibition with Plasmodium falciparum [1] was 100%; in the assay with Plasmodium falciparum [2], 96%; in the assay on HepG2 it was 17%.

For the compound `COc1ccc(CCC(C)N2CC(N)C(c3cn(C)c4cnccc34)C2)cc1.Cl` (configuration not stated), the Inhibition in the assay with Plasmodium falciparum [1] was 98%; in the assay on Plasmodium falciparum [2], 0%; in the assay with HepG2, 5%.

With `CC(=O)O.COc1ccc(CNc2ccc3nc(N)nc(N)c3c2)cc1`, the Inhibition in the assay on Plasmodium falciparum [1] is recorded as 99%; with Plasmodium falciparum [2] it was 84%; in the assay with HepG2, 39%.

Regarding `Cc1cccc2nc(-c3ccc(-c4ccc(CN5CCCC5CN)cc4)cc3)[nH]c12.O=C(O)C(F)(F)F` (configuration not stated), the Inhibition was determined as 99% with Plasmodium falciparum [1], 65% in the assay on Plasmodium falciparum [2] and 28% with HepG2.

Take `COc1cccc(Nc2nc(NCCO)c3ccccc3n2)c1.Cl`: the Inhibition in the assay on Plasmodium falciparum [1] is given as 99%; in the assay on Plasmodium falciparum [2], 88%; in the assay with HepG2, 1%.

With `O=C(NC1CCN(Cc2ccccc2)CC1)c1ccc(-c2nc3cc(Cl)c(Cl)cc3[nH]2)c(F)c1`, the results for the Inhibition in the assay on Plasmodium falciparum [1], with Plasmodium falciparum [2] and in the assay with HepG2 were 100%, 83% and 4%, respectively.

Consider `CCC(ON1C(N)=NC(N)=NC1(C)C)c1ccccc1` (configuration not stated), for which the Inhibition in the assay on Plasmodium falciparum [1] came to 96%; with Plasmodium falciparum [2], 0%; with HepG2, 61%.

Regarding `O=C(O)C(F)(F)F.O=C1COC2(CN1C1CCN(Cc3ccc(O)cc3Cl)C1)c1ccccc1-c1ccccc12` (configuration not stated), the Inhibition stood at 82% with Plasmodium falciparum [1], 70% in the assay with Plasmodium falciparum [2] and 10% with HepG2.

Regarding `O=C(C=Cc1ccc(Br)cc1)N1CCC(CCN2CCC(c3c[nH]c4ccccc34)CC2)CC1`, the Inhibition in the assay on Plasmodium falciparum [1] is listed as 98%; in the assay on Plasmodium falciparum [2], 24%; with HepG2, 47%.

In the case of `CC(C)(C)c1ccc(CN2CCC(NC(=O)c3ccc(-c4ccccc4F)s3)CC2)cc1.O=C(O)C(F)(F)F`, the Inhibition with Plasmodium falciparum [1] is 85%; in the assay on Plasmodium falciparum [2], 37%; in the assay with HepG2 it was 36%.

For the compound `CCc1cc2c(=O)c(-c3nc(C)cs3)c([C@H](N)Cc3ccc(O)cc3)oc2cc1O.O=C(O)C(F)(F)F`, the Inhibition in the assay on Plasmodium falciparum [1] is listed as 100%; with Plasmodium falciparum [2] it was 19%; in the assay on HepG2, 11%.

For the compound `CCOc1ccccc1N1CCN(CCCNC(=O)/C(=C/C=C/c2cc3cc(Cl)c(Cl)cc3[nH]2)OC)CC1`, the values for the Inhibition in the assay with Plasmodium falciparum [1], with Plasmodium falciparum [2] and in the assay on HepG2 were 98%, 93% and 45%, respectively.

With `O=C(C=Cc1ccc(Cl)c(Cl)c1)NCCCCCN1CCCC(CCCNS(=O)(=O)c2ccc(Br)cc2)C1` (configuration not stated), the Inhibition in the assay with Plasmodium falciparum [1] worked out at 88%; in the assay on Plasmodium falciparum [2] it was 5%; in the assay with HepG2, 43%.

`Cc1cc(NC(=O)Nc2ccc(C(C)(C)C)cc2)c2ccccc2n1`: the Inhibition in the assay on Plasmodium falciparum [1] amounted to 100%; in the assay with Plasmodium falciparum [2] it was 57%; in the assay with HepG2, 0%.

For the origin of these results see ChEMBL document CHEMBL1157539, “Thousands of chemical starting points for antimalarial lead identification” (Nature, 2010).
